1 compound from PubChem BioAssay AID588835 (The Scripps Research Institute Molecular Screening Center, 2011) can be followed below.

Molecules are shown by their SMILES. Active and inactive are the calls of the source. No rule for the calls is given here.

The assay deals with Prolyl endopeptidase (Mus musculus) (UniProt Q9QUR6). The assay can be described thus: in situ PREP and ABHD6 off-target inhibition, dose response, selectivity assay for PME-1 inhibitor project, cell-based, fluorescence, gel-based ABPP (AID 588835). Conditions: in situ gel-based competitive ABPP; series mostly up to 10 µM.
Sequence of Prolyl endopeptidase (Mus musculus) (Q9QUR6 whole entry, looked up): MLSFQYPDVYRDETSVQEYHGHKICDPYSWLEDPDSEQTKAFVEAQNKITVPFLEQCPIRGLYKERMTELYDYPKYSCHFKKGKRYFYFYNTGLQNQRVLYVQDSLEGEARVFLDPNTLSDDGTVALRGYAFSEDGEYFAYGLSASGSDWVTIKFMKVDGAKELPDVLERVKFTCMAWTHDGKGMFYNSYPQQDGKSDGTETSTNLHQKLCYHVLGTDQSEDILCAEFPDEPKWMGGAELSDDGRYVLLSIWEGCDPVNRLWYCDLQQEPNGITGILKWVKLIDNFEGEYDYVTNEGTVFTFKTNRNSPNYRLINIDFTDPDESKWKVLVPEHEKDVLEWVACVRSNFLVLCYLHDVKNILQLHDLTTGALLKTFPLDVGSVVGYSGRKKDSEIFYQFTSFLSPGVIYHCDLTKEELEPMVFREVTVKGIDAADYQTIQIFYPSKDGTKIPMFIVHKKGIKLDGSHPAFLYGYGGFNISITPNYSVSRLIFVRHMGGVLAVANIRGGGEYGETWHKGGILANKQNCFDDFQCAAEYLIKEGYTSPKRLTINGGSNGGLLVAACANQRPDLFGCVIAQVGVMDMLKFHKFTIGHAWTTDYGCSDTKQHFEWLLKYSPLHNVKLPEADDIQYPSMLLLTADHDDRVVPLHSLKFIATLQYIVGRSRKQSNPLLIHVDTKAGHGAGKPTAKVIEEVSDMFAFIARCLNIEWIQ

Regarding `CC[C@@]1(c2ccc(C)cc2)C(=O)N(C(=O)OC(C)C)N1C(=O)OC(C)C`, the compound was called inactive.
